Assay results: PubChem BioAssay
Calls of active or inactive are those of the source.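 The calls were made as follows, unless noted: active = inhibition at or above 50% at 10 µM; inactive = inhibition below 50%.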 Where a SMILES comes first, the peptide text is derived from it.

Assays:
[1] = inhibitors of TNFa-induced NFkB p65 translocation, primary screen, imaging, HUVEC, MLSMR starter and 10KST1 sets (AID 438;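 active = inhibition above 20% together with a positive visual image hit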;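 also: compound added about 3h40 before a 20 min TNFalpha stimulation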;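 as to inhibition: signal is the nuclear over cytoplasmic p65 intensity ratio per well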); details: HUVEC TNFa-induced p65 nuclear translocation; cell count: measured here: nuclei count (cytotoxicity indicator), at 2.08 µM; inhibition: at 2 µM, stronger effect = higher value, 0% TNFa-plus-vehicle, 100% no-TNFa wells
[2] = reduction of polyQ htt aggregates in cells – imaging, exon1htt(103Q)mCFP cells, high-content imaging, primary screen (AID 483;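 active = visual image review flags a hit and inhibition of aggregation exceeds 20%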;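 also: compound exposure lasted 3 days before fixation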;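 as to nuclei count: percent of the per-plate median nuclei count of sample wells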); details: exon1htt(103Q)mCFP cell line, aggregate imaging, at 2 µM; inhibition of aggregation: stronger effect = higher value; nuclei count: measured here: cell count, toxicity
[3] = endothelial E-selectin expression blockers – imaging, HUVEC, immunofluorescence, MLSMR starter and 10KST1 sets, primary screen (AID 487;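 active = visually confirmed hit in the image check and inhibition above 20%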;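 as to inhibition: signal is fraction of cell area covered by stained E-selectin grains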;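 as to nuclei count: 100% = median nuclei count of all wells on the same plate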); details: HUVEC TNFalpha-induced E-selectin immunofluorescence imaging, at 2 µM; inhibition: stronger effect = higher value; nuclei count: measured here: cell number, toxicity
[4] = target: Voltage-gated potassium channel subunit beta-2 (Rattus norvegicus) (UniProt P62483); experiment: inhibitors of rat Kvbeta2 reductase activity – biochemical, NADPH fluorescence, primary screen (AID 622;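 active = fluorescence slope higher than the sample average by over 3 SD, cut at about -0.22 in these data, passing the limit was not always enough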;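 also: slope of raw intensity against log time taken from 70 to 1610 s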); details: recombinant KvBeta, 4-cyanobenzaldehyde reduction, at 10 µM, stronger effect = higher value
Voltage-gated potassium channel subunit beta-2 (Rattus norvegicus), sequence (P62483 whole entry, looked up): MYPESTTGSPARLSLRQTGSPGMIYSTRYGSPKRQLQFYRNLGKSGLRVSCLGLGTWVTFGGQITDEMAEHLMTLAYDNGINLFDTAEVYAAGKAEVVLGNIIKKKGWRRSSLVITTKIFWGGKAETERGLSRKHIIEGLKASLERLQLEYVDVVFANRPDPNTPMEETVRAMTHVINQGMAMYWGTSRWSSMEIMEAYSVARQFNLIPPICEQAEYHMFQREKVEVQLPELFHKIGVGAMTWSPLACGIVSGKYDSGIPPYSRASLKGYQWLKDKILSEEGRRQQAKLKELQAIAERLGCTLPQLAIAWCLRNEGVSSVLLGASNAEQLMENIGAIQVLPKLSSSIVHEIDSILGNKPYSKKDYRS

[5] = target: Voltage-gated potassium channel subunit beta-2 (Rattus norvegicus) (UniProt P62483); experiment: enhancers of rat Kvbeta2 NADPH turnover – biochemical, NADPH fluorescence, primary screen (AID 623;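 active = NADPH fluorescence slope more negative than the mean of all samples by about 3 SD, 99.7% confidence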;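 also: fluorescence intensity change per second fitted from 20 to 320 s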); details: Recombinant KvBeta, NADPH fluorescence decrease slope, 10 min; at 10 µM; stronger effect = lower value
[6] = target: Alpha-2C adrenergic receptor (Homo sapiens) (UniProt P18825); experiment: compounds altering alpha2C-coupled GIRK flux – cell-based, HEK293 alpha2C/GIRK1/2, thallium flux, primary screen (AID 624;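 active = fluorescence slope after compound addition differing from the mean of all screened samples at 99.7% confidence, in either direction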;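 also: slope of fluorescence ratio to pre-addition baseline per second over 15 to 24 s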); details: thallium flux BTC fluorescence, at 10 µM, actives lie on both sides
Alpha-2C adrenergic receptor (Homo sapiens), sequence (P18825 whole entry, looked up): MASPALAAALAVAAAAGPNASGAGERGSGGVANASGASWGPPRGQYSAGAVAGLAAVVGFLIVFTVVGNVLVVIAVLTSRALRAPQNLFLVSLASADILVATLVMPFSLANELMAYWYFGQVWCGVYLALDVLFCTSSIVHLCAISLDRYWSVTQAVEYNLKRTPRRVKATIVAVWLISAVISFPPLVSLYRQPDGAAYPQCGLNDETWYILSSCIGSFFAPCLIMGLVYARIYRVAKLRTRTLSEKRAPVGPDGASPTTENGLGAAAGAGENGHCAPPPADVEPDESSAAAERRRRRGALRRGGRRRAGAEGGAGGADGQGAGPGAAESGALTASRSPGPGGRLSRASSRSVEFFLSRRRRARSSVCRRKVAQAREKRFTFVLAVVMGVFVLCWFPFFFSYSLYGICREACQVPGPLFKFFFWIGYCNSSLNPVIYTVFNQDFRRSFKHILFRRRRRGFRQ

[7] = blockers of RIG-like receptor reporter activation – cell-based, Sendai virus stimulus, luciferase, 10K MLSCN set, TLR/RLR signaling modifier project, primary screen (AID 602276); details: HEK293 RL24 IRF3 luciferase reporter, at 10 µM, stronger effect = higher value;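 also: firefly luciferase from ISG56 promoter only with Renilla not read in this screen; 0% = Sendai virus plus DMSO and 100% = medium plus DMSO without virus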
[8] = TLR3 IRF3 reporter activation blockers – cell-based, poly I:C stimulus, luciferase, 10K MLSCN set, primary screen (AID 602277;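 active = inhibition of the reporter signal at or above 50%; inactive = inhibition below 50%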); details: HEK293-TLR3 RL24 IRF3 luciferase reporter, at 10 µM, stronger effect = higher value

Structure (SMILES)	cell count [1]	inhibition [1]	inhibition of aggregation [2]	nuclei count [2]	inhibition [3]	nuclei count [3]	fluorescence slope [4]	NADPH fluorescence slope [5]	slope [6]	inhibition [7]	inhibition [8]
Cn1c(=O)n(Cc2ccc(F)cc2)c(=O)c2c1nc1n2CCCN1Cc1ccccc1	698	1.6% (inactive)	-3.6% (inactive)	119%	-41.3% (inactive)	148%	-0.448 (inactive)	-6e-05 (inactive)	0.00383 (inactive)	7.62% (inactive)	12.8% (inactive)
CC1=C(C(=O)Nc2ccccc2C)C2(CCCC2)C(C(N)=O)C(=O)N1 (stereo not drawn)	683	0% (inactive)	-25.1% (inactive)	99%	-126% (inactive)	106%	-0.483 (inactive)	-4.6e-05 (inactive)	0.0058 (inactive)	13.6% (inactive)	17.8% (inactive)
CCN(CC)c1nc(N(CC)CC)[nH]c(=O)n1	477	-6.5% (inactive)	15.2% (inactive)	92.1%	-0.4% (inactive)	59.6%	-0.512 (inactive)	-3.2e-05 (inactive)	0.00579 (inactive)	3.82% (inactive)	-16% (inactive)
COc1ccccc1-c1nc2n(n1)C(c1cccs1)C(C(=O)Nc1cccnc1)=C(C)N2 (stereo not drawn)	446	16.2% (inactive)	-15.2% (inactive)	57.9%	7.4% (inactive)	98.9%	-0.587 (inactive)	-3.8e-05 (inactive)	0.00515 (inactive)	-11.5% (inactive)	-7.18% (inactive)
O=C(CSc1nnc(Cc2cc(=O)[nH]c(=O)[nH]2)n1-c1ccccc1)NCC1CCCO1 (stereo not drawn)	398	1.1% (inactive)	-3.9% (inactive)	110%	5.7% (inactive)	102%	-0.373 (inactive)	3.5e-05 (inactive)	0.00598 (inactive)	10.3% (inactive)	21.2% (inactive)
CCOC(=O)C1CCCN(C(=O)c2cc3c(=O)n4cccc(C)c4nc3n2C)C1 (stereo not drawn)	218	-6% (inactive)	3.5% (inactive)	91.5%	75.9% (active)	66.5%	-0.467 (inactive)	-1.3e-05 (inactive)	0.00547 (inactive)	17.9% (inactive)	23.7% (inactive)
Cc1nc2ccccc2c2oc(C(=O)NCCCN3CCCC3=O)cc12	472	1.3% (inactive)	-37.4% (inactive)	76%	-36.2% (inactive)	106%	-0.527 (inactive)	-2e-05 (inactive)	0.00837 (inactive)	10.3% (inactive)	7.6% (inactive)
c1cncc(-c2nnc3n2N=C(c2cccs2)CS3)c1	523	4.8% (inactive)	7.7% (inactive)	96.4%	-28.3% (inactive)	107%	-0.331 (inactive)	5.7e-06 (inactive)	0.00392 (inactive)	5.28% (inactive)	17.3% (inactive)
O=C(O)C1C2C=CC3(CN(C4CCCC4)C(=O)C13)O2 (stereo not drawn)	521	-3.4% (inactive)	24.1% (inactive)	69.2%	-23.3% (inactive)	97.3%	-0.546 (inactive)	-1.2e-05 (inactive)	0.00708 (inactive)	12.5% (inactive)	38% (inactive)
CC(=O)NC(C(=O)NCC(N)=O)C(C)C (stereo not drawn) (HELM PEPTIDE1{[ac].[CC(C)C(N[*:1])C(=O)[*:2]].G.[am]}$$$$V2.0)	517	-15.2% (inactive)	-13.6% (inactive)	89.2%	9.9% (inactive)	109%	-0.59 (inactive)	-3.6e-05 (inactive)	0.00838 (inactive)	-3.54% (inactive)	-10.4% (inactive)
CCOC(=O)c1sc2nc(NC(=O)C3CCCCC3)sc2c1C	570	-0.8% (inactive)	4.6% (inactive)	92.9%	19.5% (inactive)	96%	-0.533 (inactive)	-2.5e-05 (inactive)	0.00612 (inactive)	-10.3% (inactive)	-9.22% (inactive)
O=C(NC1CCCCC1)c1ccc(S(=O)(=O)N2CCCCC2)cc1	392	2.1% (inactive)	5.8% (inactive)	96.4%	-49.2% (inactive)	119%	-0.588 (inactive)	1.4e-05 (inactive)	0.00499 (inactive)	-18.3% (inactive)	-7.9% (inactive)
O=C(C1CCCN(S(=O)(=O)c2ccc(Br)s2)C1)N1CCCCCC1 (stereo not drawn)	217	-1.9% (inactive)	5.7% (inactive)	75.1%	30.6% (inactive)	31.6%	-0.378 (inactive)	-4.5e-05 (inactive)	0.00305 (inactive)	2.37% (inactive)	13.4% (inactive)
Cc1ccc(S(=O)(=O)Cc2ccc(C(=O)N3CCN(Cc4ccccc4)CC3)o2)cc1	760	-9.8% (inactive)	-10.9% (inactive)	101%	-76.2% (inactive)	118%	-0.569 (inactive)	-1.3e-05 (inactive)	0.00635 (inactive)	10.7% (inactive)	37.2% (inactive)
CCOC(=O)N1CCC(NC(=O)CS(=O)(=O)Cc2nc(-c3ccccc3C)oc2C)CC1	699	-7.5% (inactive)	2.1% (inactive)	96.6%	-66.8% (inactive)	119%	-0.513 (inactive)	-2.7e-05 (inactive)	0.00671 (inactive)	9.06% (inactive)	-5.43% (inactive)
O=C(c1csc2ccccc12)n1cccn1	327	5.6% (inactive)	6% (inactive)	99.2%	4.5% (inactive)	105%	-0.502 (inactive)	-3.1e-05 (inactive)	0.00494 (inactive)	19% (inactive)	21.3% (inactive)
Nc1nc(-c2ccc(Cl)cc2)nn1C(=O)c1cccnc1	293	4.2% (inactive)	-4.2% (inactive)	96.8%	40.8% (inactive)	105%	-0.397 (inactive)	6.7e-06 (inactive)	0.00507 (inactive)	-0.966% (inactive)	-2.82% (inactive)
COc1ccc(C2C(C(=O)Nc3cccnc3)=C(C)Nc3nc(-c4cccs4)nn32)cc1OC (stereo not drawn)	543	5.1% (inactive)	2.5% (inactive)	84.7%	3.4% (inactive)	104%	-0.593 (inactive)	-4.3e-05 (inactive)	0.0064 (inactive)	7.94% (inactive)	31.3% (inactive)
CCN(CC)CCN1C(=O)Cn2c(C)c(C)c3cccc1c32	426	-6.7% (inactive)	18.6% (inactive)	93.7%	-102% (inactive)	232%	-0.434 (inactive)	-1.1e-05 (inactive)	0.00506 (inactive)	15% (inactive)	24.1% (inactive)
COCc1nnc(NC(=O)CCCOc2ccccc2)s1	732	2.1% (inactive)	-7.8% (inactive)	92%	-11.3% (inactive)	103%	-0.42 (inactive)	9.1e-06 (inactive)	0.00536 (inactive)	1.61% (inactive)	9.03% (inactive)
CC(=O)NCCOc1cccc(OCCNC(C)=O)c1	369	2.8% (inactive)	6.8% (inactive)	103%	-22.5% (inactive)	117%	-0.432 (inactive)	4e-05 (inactive)	0.00674 (inactive)	-7.84% (inactive)	-11.9% (inactive)
O=C(CSc1nc(N2CCCCC2)nc(N2CCCCC2)n1)Nc1nccs1	280	-7% (inactive)	5.5% (inactive)	96.9%	-32.8% (inactive)	72.8%	-0.531 (inactive)	7.9e-06 (inactive)	0.00662 (inactive)	1.6% (inactive)	52.4% (active)
COc1ccc(OC)c(C(=O)c2coc3ccc(O)c(CN4CCOCC4)c23)c1	282	2.9% (inactive)	-12.4% (inactive)	120%	-28.2% (inactive)	109%	-0.561 (inactive)	-9.1e-06 (inactive)	0.00423 (inactive)	6.31% (inactive)	23% (inactive)
C=CCn1c(-c2ccc(OC)cc2)nc2ccccc21	386	-3.5% (inactive)	1% (inactive)	96.1%	-24.9% (inactive)	86.4%	-0.488 (inactive)	-4.7e-05 (inactive)	0.0046 (inactive)	-24.1% (inactive)	-54.6% (inactive)
Cc1cc2ccccc2c(=O)n1CC(=O)N(C)c1ccc(F)cc1	629	-4.7% (inactive)	-4.1% (inactive)	98%	-74.2% (inactive)	103%	-0.353 (inactive)	-5.6e-05 (inactive)	0.00579 (inactive)	2.03% (inactive)	9.91% (inactive)
Brc1ccc2[nH]c3nc(SCCN4CCOCC4)nnc3c2c1	683	-6.3% (inactive)	9% (inactive)	84.2%	-31.6% (inactive)	114%	-0.56 (inactive)	1.6e-05 (inactive)	0.00594 (inactive)	-18.9% (inactive)	-40.9% (inactive)
CCCCn1nnc(NC(=O)c2cc3ccccc3o2)n1	615	2.2% (inactive)	3.5% (inactive)	106%	-13.4% (inactive)	90.8%	-0.468 (inactive)	1.2e-05 (inactive)	0.00257 (inactive)	-19% (inactive)	-27.4% (inactive)
O=C(Nc1ccc2c(c1)OCCO2)C1CCCN(S(=O)(=O)c2cnc[nH]2)C1 (stereo not drawn)	628	4.1% (inactive)	-8% (inactive)	102%	-29.5% (inactive)	114%	-0.563 (inactive)	-4.5e-07 (inactive)	0.00662 (inactive)	-16.1% (inactive)	-6.55% (inactive)
